# Test results: PubChem BioAssay (EPA / NIEHS)
# Several values for one entry are separate records, joined by “and”; a condition that tells them apart may be missing. Equal values may be shown once. Records with an inconclusive call do not appear. Where a structure was tested more than once in an assay, its records may differ in their call. Activity calls are given as the source filed them. The calls were made as follows, unless noted: active = hit-call score of the fitted dose curve at least 0.9, where 1 is the maximum; inactive = score below 0.9.
# What was measured:
# [1] = target: Bile acid receptor (Homo sapiens) (UniProt Q96RI1); test: ATG_FXR_TRANS: Attagene TRANS-FACTORIAL HepG2 Assay for Farnesoid X Receptor (FXR) (AID 2282979; active = hit-call score of the fitted dose curve at least 0.9, where 1 is the maximum;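 also: hits raise reporter mRNA above DMSO so AC50 marks FXR activation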); details: HepG2 Attagene TRANS FXR-GAL4 reporter transcription
# Chain of Bile acid receptor (Homo sapiens) (Q96RI1 whole entry, looked up, the tested form may be a part): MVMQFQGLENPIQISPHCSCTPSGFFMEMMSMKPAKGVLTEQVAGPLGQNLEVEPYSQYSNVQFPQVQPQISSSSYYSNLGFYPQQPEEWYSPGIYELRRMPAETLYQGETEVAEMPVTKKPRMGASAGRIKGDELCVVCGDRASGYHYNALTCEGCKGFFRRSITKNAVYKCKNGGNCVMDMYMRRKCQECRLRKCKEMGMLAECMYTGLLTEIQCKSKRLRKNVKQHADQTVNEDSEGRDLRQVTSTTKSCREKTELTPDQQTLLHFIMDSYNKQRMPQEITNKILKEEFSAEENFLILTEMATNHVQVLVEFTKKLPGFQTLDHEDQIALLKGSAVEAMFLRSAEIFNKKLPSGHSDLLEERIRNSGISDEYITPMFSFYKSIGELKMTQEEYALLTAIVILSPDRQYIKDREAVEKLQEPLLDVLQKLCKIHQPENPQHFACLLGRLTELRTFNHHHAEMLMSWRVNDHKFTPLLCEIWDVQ
# In short: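 Reporter transcripts from transfected HepG2 cells were measured 24 h after dosing, using RT-PCR with capillary electrophoresis of 6-FAM-labelled fragments. The read-out reflects activity of exogenous FXR-Gal4 chimera on GAL4-UAS units, with induction relative to DMSO.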
# [2] = target: Oxysterols receptor LXR-beta (Homo sapiens) (UniProt P55055); test: ATG_LXRb_TRANS: Attagene TRANS-FACTORIAL HepG2 Assay for human Liver X Receptor beta (LXRb) (AID 2282981; active = hit-call score of the fitted dose curve at least 0.9, where 1 is the maximum); details: HepG2 Attagene TRANS GAL4-LXRb reporter, mRNA
# Chain of Oxysterols receptor LXR-beta (Homo sapiens) (P55055 whole entry, looked up, the tested form may be a part): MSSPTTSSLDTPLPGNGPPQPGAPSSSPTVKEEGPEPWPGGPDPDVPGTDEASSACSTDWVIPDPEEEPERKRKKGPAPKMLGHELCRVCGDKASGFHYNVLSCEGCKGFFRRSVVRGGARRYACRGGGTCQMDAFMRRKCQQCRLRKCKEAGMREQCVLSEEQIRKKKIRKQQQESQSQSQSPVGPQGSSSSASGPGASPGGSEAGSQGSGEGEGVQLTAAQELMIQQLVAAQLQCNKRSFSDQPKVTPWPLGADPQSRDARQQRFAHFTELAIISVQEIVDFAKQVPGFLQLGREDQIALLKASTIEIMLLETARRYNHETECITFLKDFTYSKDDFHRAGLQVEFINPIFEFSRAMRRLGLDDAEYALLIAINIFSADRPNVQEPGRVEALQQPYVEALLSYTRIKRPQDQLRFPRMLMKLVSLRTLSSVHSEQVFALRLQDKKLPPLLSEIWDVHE
# In short: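 After 24 h of chemical treatment, transfected HepG2 cells yield total RNA; reporter cDNA is PCR-amplified, FAM-labelled, HpaI-cut and run on capillary electrophoresis. Signal reflects chimeric LXRb-Gal4 activity on GAL4-UAS reporters.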
# [3] = ATG_M_32_TRANS: Attagene TRANS-FACTORIAL HepG2 Assay for M32 Transcription Factor (Internal Marker) (AID 2282984; active = hit-call score of the fitted dose curve at least 0.9, where 1 is the maximum;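 also: transcript level of a background control reporter unit measured by RT-PCR and capillary electrophoresis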); details: HepG2 Attagene TRANS M32 internal marker reporter
# In short: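 Cell-based TRANS-format assay in HepG2: exogenous chimeric GAL4 reporter units transiently expressed, compounds applied 24 h. Reporter mRNA detected by RT-PCR plus capillary electrophoresis; this readout is an internal background marker.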
# [4] = target: Transcriptional activator Myb (Homo sapiens) (UniProt P10242); test: ATG_Myb_CIS: Attagene CIS-FACTORIAL HepG2 Assay for human Myeloblastosis (Myb) Proto-Oncogene Transcription Factor (AID 2282986); details: HepG2 Attagene CIS-FACTORIAL Myb reporter transcription; actives raise or lower the signal
# Chain of Transcriptional activator Myb (Homo sapiens) (P10242 whole entry, looked up): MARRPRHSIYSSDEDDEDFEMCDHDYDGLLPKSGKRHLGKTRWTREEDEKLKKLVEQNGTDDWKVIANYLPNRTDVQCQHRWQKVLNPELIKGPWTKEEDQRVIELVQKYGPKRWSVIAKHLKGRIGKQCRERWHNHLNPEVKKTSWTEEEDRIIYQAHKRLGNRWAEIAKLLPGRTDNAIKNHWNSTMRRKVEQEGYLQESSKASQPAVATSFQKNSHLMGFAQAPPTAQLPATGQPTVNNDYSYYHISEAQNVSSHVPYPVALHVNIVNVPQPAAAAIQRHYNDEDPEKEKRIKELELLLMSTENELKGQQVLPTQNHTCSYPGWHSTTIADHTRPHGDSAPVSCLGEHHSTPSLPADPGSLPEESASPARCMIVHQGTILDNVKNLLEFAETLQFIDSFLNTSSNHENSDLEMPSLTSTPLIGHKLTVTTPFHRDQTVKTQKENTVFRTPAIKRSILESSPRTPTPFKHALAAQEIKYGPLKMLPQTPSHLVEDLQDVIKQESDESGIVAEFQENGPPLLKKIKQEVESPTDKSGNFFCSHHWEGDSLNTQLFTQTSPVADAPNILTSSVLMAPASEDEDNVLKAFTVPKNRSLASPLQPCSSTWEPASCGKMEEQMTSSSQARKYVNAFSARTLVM
# In short: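 In this HepG2 transient-transfection format, cis-regulated reporter mRNA is quantified 24 h post-dosing by RT-PCR with capillary electrophoresis, fitted bidirectionally to DMSO baseline.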
# [5] = target: Nuclear respiratory factor 1 (Homo sapiens) (UniProt Q16656); test: ATG_NRF1_CIS: Attagene CIS-FACTORIAL HepG2 Assay for human Nuclear Respiratory Factor 1 (NRF1) Orphan Gene (AID 2282987); details: HepG2 NRF1 cis-element reporter, Attagene multiplex; actives raise or lower the signal
# Chain of Nuclear respiratory factor 1 (Homo sapiens) (Q16656 whole entry, looked up): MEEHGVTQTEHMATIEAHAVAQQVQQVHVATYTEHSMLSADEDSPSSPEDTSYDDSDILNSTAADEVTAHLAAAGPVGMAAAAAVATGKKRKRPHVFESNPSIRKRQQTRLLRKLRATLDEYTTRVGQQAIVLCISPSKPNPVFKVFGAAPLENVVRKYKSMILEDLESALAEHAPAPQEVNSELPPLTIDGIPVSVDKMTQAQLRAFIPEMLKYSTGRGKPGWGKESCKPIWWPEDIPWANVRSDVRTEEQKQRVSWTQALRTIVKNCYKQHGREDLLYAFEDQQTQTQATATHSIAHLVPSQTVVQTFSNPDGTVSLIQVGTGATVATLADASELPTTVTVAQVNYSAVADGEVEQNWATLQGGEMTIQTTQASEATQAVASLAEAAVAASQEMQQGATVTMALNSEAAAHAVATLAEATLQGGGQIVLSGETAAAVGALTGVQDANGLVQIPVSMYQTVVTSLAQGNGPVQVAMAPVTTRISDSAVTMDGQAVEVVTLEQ
# In short: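 Using DMSO as baseline, gain- or loss-of-signal was fitted for reporter mRNA levels in HepG2 cells transiently transfected with cis-regulated reporter units. Samples were taken 24 h after dosing and read by RT-PCR with capillary electrophoresis.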
# [6] = ATG_NFI_CIS: Attagene CIS-FACTORIAL HepG2 Assay for human Nuclear Factor I (NFI) (AID 2282989); details: HepG2 cis-regulatory reporter, NFI response element transcription; actives raise or lower the signal
# In short: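 Reporter transcription driven by endogenous transcription factors in HepG2 cells; 24 h treatment. Quantitation by labelled RT-PCR fragments on capillary electrophoresis, gain- or loss-of-signal relative to DMSO.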
# [7] = target: Myc proto-oncogene protein (Homo sapiens) (UniProt P01106); test: ATG_Myc_CIS: Attagene CIS-FACTORIAL HepG2 Assay for human Myelocytomatosis (Myc) Proto-Oncogene Transcription Factor (AID 2282990); details: HepG2, Attagene cis-reporter transcription factor activity; actives raise or lower the signal
# Chain of Myc proto-oncogene protein (Homo sapiens) (P01106 whole entry, looked up): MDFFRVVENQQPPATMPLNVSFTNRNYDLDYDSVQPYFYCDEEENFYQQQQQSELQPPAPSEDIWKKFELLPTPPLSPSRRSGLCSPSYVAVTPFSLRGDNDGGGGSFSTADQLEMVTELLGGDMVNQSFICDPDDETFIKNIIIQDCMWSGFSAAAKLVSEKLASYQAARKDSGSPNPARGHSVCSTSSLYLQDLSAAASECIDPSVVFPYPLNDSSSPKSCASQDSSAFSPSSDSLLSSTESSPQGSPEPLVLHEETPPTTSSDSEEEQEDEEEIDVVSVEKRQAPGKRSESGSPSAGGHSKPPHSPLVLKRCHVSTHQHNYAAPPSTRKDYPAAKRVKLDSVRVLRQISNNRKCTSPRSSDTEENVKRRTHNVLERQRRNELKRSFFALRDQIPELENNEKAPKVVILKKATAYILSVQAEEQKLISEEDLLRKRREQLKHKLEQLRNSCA
# In short: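 HepG2, transient MRTU transfection (cis promoters, endogenous TFs); 24 h dosing; TriZol RNA → oligo(dT) RT → PCR → 6-FAM primer extension → HpaI cut → CE. Bidirectional fit vs DMSO.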
# [8] = ATG_NF_kB_CIS: Attagene CIS-FACTORIAL HepG2 Assay for human Nuclear Factor Kappa B (NF-kB) (AID 2282991); details: HepG2 Attagene cis-factorial NF-kB reporter mRNA; actives raise or lower the signal
# In short: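 Endpoint from a 52-component multiplexed HepG2 reporter panel: cis-regulated transcription units transiently transfected, 24 h dosing, reporter mRNA quantified by RT-PCR and capillary electrophoresis, scored as increase or decrease against DMSO.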
# [9] = ATG_NRF2_ARE_CIS: Attagene CIS-FACTORIAL HepG2 Assay for human Nuclear Factor Erythroid 2 Related Factor 2 (NFR2) response to Antioxidant Response Elements (ARE) (AID 2282992); details: HepG2 Attagene ARE/NRF2 reporter, transcription factor activity; actives raise or lower the signal
# In short: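 Endogenous transcription factor activity read out as reporter transcript levels (RT-PCR plus capillary electrophoresis, fluorescence) in transiently transfected HepG2 cells. Measured at 24 h after dosing; gain or loss of signal fitted versus DMSO.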
# [10] = ATG_Oct_MLP_CIS: Attagene CIS-FACTORIAL HepG2 Assay for human Octamer-Binding Transcription Factor (Oct) (AID 2282993); details: HepG2 Attagene cis-factorial Oct reporter, mRNA; actives raise or lower the signal
# In short: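 Transfected HepG2 cells, 24 h treatment. Reporter mRNA quantified by RT-PCR–capillary electrophoresis; bidirectional fitting against DMSO.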
# [11] = target: Cellular tumor antigen p53 (Homo sapiens) (UniProt P04637); test: ATG_p53_CIS: Attagene CIS-FACTORIAL HepG2 Assay for human p53 Transcription Factor (AID 2282994); details: HepG2 p53 cis-element reporter, Attagene mRNA; actives raise or lower the signal
# Chain of Cellular tumor antigen p53 (Homo sapiens) (P04637 whole entry, looked up): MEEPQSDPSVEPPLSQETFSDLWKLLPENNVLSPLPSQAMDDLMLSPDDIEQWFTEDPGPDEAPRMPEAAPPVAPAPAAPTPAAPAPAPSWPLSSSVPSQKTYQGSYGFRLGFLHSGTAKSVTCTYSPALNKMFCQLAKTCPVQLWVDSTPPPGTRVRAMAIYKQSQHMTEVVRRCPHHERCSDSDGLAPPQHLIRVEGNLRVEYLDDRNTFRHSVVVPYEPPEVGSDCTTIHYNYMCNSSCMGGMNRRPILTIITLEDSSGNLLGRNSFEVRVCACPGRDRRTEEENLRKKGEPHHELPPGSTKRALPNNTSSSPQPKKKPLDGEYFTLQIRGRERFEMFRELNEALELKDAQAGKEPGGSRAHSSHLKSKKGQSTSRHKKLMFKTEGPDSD
# In short: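 Endogenous p53 activity read in transiently transfected HepG2 from a cis-element-driven reporter transcript after 24 h exposure. RNA reverse-transcribed, PCR-amplified, fluorescently labelled and sized by capillary electrophoresis; gain or loss fitted against DMSO baseline.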
# [12] = BSK_3C_TissueFactor: BioMAP Diversity Plus: 3C Assay for Tissue Factor Biomarker Activity (AID 2282997); details: BioMAP 3C HUVEC, tissue factor biomarker readout; actives raise or lower the signal
# In short: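 Tissue factor on primary human umbilical vein endothelium was read by ELISA 24 h after dosing, gain or loss relative to DMSO. Cytotoxicity ran alongside via SRB (0.1%, TCA-fixed, 560 nm).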
# [13] = BSK_3C_uPAR: BioMAP Diversity Plus: 3C Assay for Urokinase-type plasminogen activator receptor (uPAR) Biomarker Activity (AID 2282998); details: BioMAP 3C HUVEC, uPAR biomarker ELISA; actives raise or lower the signal
# In short: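 Readout: ELISA for surface uPAR. System: human umbilical vein endothelial primary cells, 24 h after chemical exposure. Analysis: bidirectional fit, DMSO baseline.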
# [14] = BSK_3C_VCAM1: BioMAP Diversity Plus: 3C Assay for Vascular cell adhesion molecule 1 (VCAM1) Biomarker Activity (AID 2282999); details: BioMAP 3C HUVEC, VCAM1 ELISA, cytokine-stimulated; actives raise or lower the signal
# In short: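 Activity fitted in both directions relative to DMSO, with ELISA measurement of the surface marker on primary HUVEC (3C) at 24 h post-treatment; parallel SRB staining (0.1% SRB, TCA-fixed, 560 nm) flagged overt cytotoxicity.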
# [15] = BSK_4H_Eotaxin3: BioMAP Diversity Plus: 4H Assay for Eotaxin 3 Biomarker Activity (AID 2283000); details: primary human endothelial cells (HUVEC); actives raise or lower the signal;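 as to outcome: CCL26 protein level quantified by ELISA in parallel with SRB cytotoxicity check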
# In short: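 Human umbilical vein endothelial cells (BSK_4H system) dosed with test chemical; Eotaxin-3 (CCL26) measured by ELISA 24 h after dosing. Bidirectional curve fitting relative to DMSO negative control as baseline.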
# [16] = target: human Peroxisome Proliferator-activated Receptor alpha (PPARa), PPARA (gene 5465) (UniProt Q07869); test: ATG_PPARa_TRANS: Attagene TRANS-FACTORIAL HepG2 Assay for human Peroxisome Proliferator-activated Receptor alpha (PPARa) (AID 2283001; active = hit-call score of the fitted dose curve at least 0.9, where 1 is the maximum;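 as to AC50: potency for gain of reporter signal over DMSO so agonist or activator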)
# Chain of human Peroxisome Proliferator-activated Receptor alpha (PPARa), PPARA (gene 5465) (Q07869 whole entry, looked up, the tested form may be a part): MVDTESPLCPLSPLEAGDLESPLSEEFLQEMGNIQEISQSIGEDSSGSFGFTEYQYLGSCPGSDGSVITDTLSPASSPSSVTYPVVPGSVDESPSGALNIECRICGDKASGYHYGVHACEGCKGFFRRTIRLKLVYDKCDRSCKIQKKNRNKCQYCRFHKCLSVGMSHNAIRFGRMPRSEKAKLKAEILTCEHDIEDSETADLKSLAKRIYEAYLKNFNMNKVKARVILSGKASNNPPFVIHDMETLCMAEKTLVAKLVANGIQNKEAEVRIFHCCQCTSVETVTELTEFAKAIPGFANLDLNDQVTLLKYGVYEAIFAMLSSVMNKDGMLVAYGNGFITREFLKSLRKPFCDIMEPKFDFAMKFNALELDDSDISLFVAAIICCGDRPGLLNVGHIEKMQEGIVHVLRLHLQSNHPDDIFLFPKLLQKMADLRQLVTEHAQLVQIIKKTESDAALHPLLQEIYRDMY
# In short: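 Transfected HepG2 cells treated with test chemical for 24 h. RNA isolated, reverse-transcribed with oligo(dT), PCR-amplified, FAM-labelled and HpaI-digested. Fragments sized by capillary electrophoresis; gain-of-signal fit relative to DMSO.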
# [17] = target: Oxysterols receptor LXR-alpha (Homo sapiens) (UniProt Q13133); test: ATG_LXRa_TRANS: Attagene TRANS-FACTORIAL HepG2 Assay for human Liver X Receptor alpha (LXRa) (AID 2282980; active = hit-call score of the fitted dose curve at least 0.9, where 1 is the maximum); details: HepG2 Attagene TRANS reporter, LXRa transactivation
# Chain of Oxysterols receptor LXR-alpha (Homo sapiens) (Q13133 whole entry, looked up, the tested form may be a part): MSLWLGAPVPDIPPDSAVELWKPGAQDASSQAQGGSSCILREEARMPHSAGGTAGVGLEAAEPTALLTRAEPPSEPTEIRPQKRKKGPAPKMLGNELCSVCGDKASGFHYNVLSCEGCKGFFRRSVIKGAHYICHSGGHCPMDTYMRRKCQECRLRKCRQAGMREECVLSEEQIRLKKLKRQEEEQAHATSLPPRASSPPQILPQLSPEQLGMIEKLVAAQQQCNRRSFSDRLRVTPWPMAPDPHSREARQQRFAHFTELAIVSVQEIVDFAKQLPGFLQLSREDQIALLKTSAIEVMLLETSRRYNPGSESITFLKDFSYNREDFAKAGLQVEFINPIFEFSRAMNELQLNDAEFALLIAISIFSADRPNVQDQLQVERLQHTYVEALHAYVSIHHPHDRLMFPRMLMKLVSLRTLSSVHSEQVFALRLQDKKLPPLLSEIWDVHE
# In short: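 Chemical-induced reporter mRNA measured by RT-PCR with fluorescent labelling and capillary electrophoresis after 24 h dosing of transiently transfected HepG2 cells expressing exogenous NR-Gal4 chimeras; increases scored against DMSO baseline.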
# [18] = ATG_M_06_TRANS: Attagene TRANS-FACTORIAL HepG2 Assay for M06 Transcription Factor (Internal Marker) (AID 2282983; active = hit-call score of the fitted dose curve at least 0.9, where 1 is the maximum); details: HepG2 Attagene TRANS M06 internal marker reporter
# In short: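 Background-control reporter readout: after 24 h chemical exposure of transiently transfected HepG2 (GAL4-UAS reporter units), mRNA quantified by RT-PCR with fluorescent labeling and capillary electrophoresis. Gain-of-signal fitting against DMSO baseline.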
# [19] = target: Nuclear receptor subfamily 4 group A member 2 (Homo sapiens) (UniProt P43354); test: ATG_NURR1_TRANS: Attagene TRANS-FACTORIAL HepG2 Assay for human Nuclear Receptor Related Protein 1 (NURR1) (AID 2282985; active = hit-call score of the fitted dose curve at least 0.9, where 1 is the maximum); details: HepG2 Attagene TRANS reporter, mRNA readout
# Chain of Nuclear receptor subfamily 4 group A member 2 (Homo sapiens) (P43354 whole entry, looked up, the tested form may be a part): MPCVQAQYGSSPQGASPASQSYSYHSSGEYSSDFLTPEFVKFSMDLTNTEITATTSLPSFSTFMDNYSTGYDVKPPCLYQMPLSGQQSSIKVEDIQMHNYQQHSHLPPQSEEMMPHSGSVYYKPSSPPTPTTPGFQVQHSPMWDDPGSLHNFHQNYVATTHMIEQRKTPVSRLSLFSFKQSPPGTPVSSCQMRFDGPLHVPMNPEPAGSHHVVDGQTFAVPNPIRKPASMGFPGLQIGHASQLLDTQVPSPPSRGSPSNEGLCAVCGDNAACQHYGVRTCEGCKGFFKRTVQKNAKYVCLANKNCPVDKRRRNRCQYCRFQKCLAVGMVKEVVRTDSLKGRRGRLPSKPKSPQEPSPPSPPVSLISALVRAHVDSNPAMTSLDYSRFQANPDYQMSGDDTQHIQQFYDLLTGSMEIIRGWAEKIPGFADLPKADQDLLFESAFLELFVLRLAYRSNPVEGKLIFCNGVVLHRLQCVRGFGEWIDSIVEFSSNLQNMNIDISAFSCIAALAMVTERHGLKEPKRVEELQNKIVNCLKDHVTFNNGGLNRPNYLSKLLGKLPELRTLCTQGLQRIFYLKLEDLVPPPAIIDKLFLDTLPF
# In short: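 Measures transcriptional activation by an exogenous NR-Gal4 chimera in transfected HepG2 liver cells. After 24 h, reporter RNA is reverse-transcribed, amplified and resolved by capillary electrophoresis; DMSO defines baseline.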
compound,measurement,setting,value
CCCCCCCCOc1ccc(C(=O)c2ccccc2)c(O)c1,outcome,[1],inactive
same,outcome,[2],inactive
same,outcome,[3],inactive
same,outcome,[4],inactive
same,outcome,[5],inactive
same,outcome,[6],inactive
same,outcome,[7],inactive
same,outcome,[8],inactive
same,outcome,[9],inactive
same,outcome,[10],inactive
same,outcome,[11],inactive
same,AC50,[12],13.2 µM (active)
same,outcome,[13],inactive
same,outcome,[14],inactive
same,outcome,[15],inactive
same,outcome,[16],inactive
CCCCCc1ccc(N)cc1,outcome,[17],inactive
same,outcome,[18],inactive
same,outcome,[3],inactive
same,outcome,[19],inactive
same,outcome,[4],inactive
same,outcome,[5],inactive
same,outcome,[6],inactive
same,outcome,[7],inactive
same,AC50,[8],20.2 µM (active)
same,outcome,[8],inactive
same,outcome,[10],inactive
same,AC50,[11],6.21 µM (active) and 6.72 µM (active)
same,outcome,[11],inactive
same,outcome,[12],inactive
same,outcome,[13],inactive
same,outcome,[14],inactive
same,AC50,[15],14 µM (active)
same,outcome,[16],inactive
CCCOC(=O)c1cc(O)c(O)c(O)c1,outcome,[1],inactive
same,outcome,[2],inactive
same,outcome,[18],inactive
same,outcome,[4],inactive
same,outcome,[5],inactive
same,outcome,[6],inactive
same,outcome,[7],inactive
same,AC50,[9],5.91 µM (active)
same,outcome,[10],inactive
same,outcome,[11],inactive
same,outcome,[12],inactive
same,outcome,[13],inactive
same,outcome,[14],inactive
same,outcome,[15],inactive
same,AC50,[16],27.7 µM (active)
CC1(C)NC(=O)N(c2ccc([N+](=O)[O-])c(C(F)(F)F)c2)C1=O,outcome,[1],inactive
same,outcome,[17],inactive
same,outcome,[2],inactive
same,outcome,[18],inactive
same,outcome,[3],inactive
same,outcome,[4],inactive
same,outcome,[5],inactive
same,outcome,[6],inactive
same,outcome,[7],inactive
same,AC50,[9],68.8 µM (active) and 22 µM (active) and 46 µM (active)
same,outcome,[9],inactive
same,outcome,[10],inactive
same,outcome,[11],inactive
same,outcome,[12],inactive
same,outcome,[13],inactive
same,outcome,[14],inactive
same,outcome,[15],inactive
same,outcome,[16],inactive
O=c1[nH]sc2ccccc12,outcome,[1],inactive
same,outcome,[18],inactive
same,outcome,[4],inactive
same,outcome,[5],inactive
same,AC50,[6],45.9 µM (active)
same,outcome,[7],inactive
same,outcome,[8],inactive
same,AC50,[9],6.26 µM (active)
same,outcome,[10],inactive
same,AC50,[11],42.6 µM (active)
same,AC50,[12],8.49 µM (active)
same,AC50,[13],15 µM (active)
same,AC50,[14],8.74 µM (active)
same,AC50,[15],8.99 µM (active)
same,outcome,[16],inactive
O=c1ccc2ccccc2o1,outcome,[18],inactive
same,outcome,[4],inactive
same,outcome,[5],inactive
same,outcome,[6],inactive
same,outcome,[7],inactive
same,outcome,[8],inactive
same,outcome,[9],inactive
same,outcome,[10],inactive
same,outcome,[11],inactive
same,outcome,[12],inactive
same,outcome,[13],inactive
same,outcome,[14],inactive
same,outcome,[15],inactive
CCCCCCCCCCCCO,outcome,[17],inactive
same,outcome,[2],inactive
same,outcome,[18],inactive
same,outcome,[3],inactive
same,outcome,[4],inactive
same,outcome,[5],inactive
same,outcome,[6],inactive
same,outcome,[7],inactive
same,outcome,[9],inactive
same,outcome,[10],inactive
same,outcome,[11],inactive
same,AC50,[12],36.3 µM (active)
same,AC50,[13],32.7 µM (active)
same,AC50,[14],38.7 µM (active)
same,AC50,[15],31.1 µM (active)
same,outcome,[16],inactive
